aDG glyco act = increases alpha dystroglycan glycosylation. 0.22% of 360,000 active. Pro5-aDG cells, alpha-DG glycosylation AlphaScreen (IIH6); 0% Pro5, 100% B10-LARGE cell signal. activation, % at 10 µM. AID 624168;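 active = activation of at least 8% versus controls, or a plate z-score of at least 8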;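 also: Pro5 are CHO cells carrying HIG-tagged alpha-DG that lacks glycosylation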
EBV LMP1 NFkB = reduces LMP1-driven NF-kappaB luciferase signal | LMP1-induced NF-kappaB luciferase reporter cells, luminescence | 0.69% of 350,000 active | inhibition, % at 12.5 µM; in the data active = inhibition above about 41%;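 also: 0% = neutral control wells and 100% = reference inhibitor control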
HSP90 refold inh = inhibitors of HSP90 luciferase refolding in rabbit reticulocyte lysate; inhibition, % at 5.6 µM; 0.91% of 290,000 active; AID 1789; luciferase refolding luminescence, 3 h;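 active = inhibition above the screen-wide mean plus 3 SD, computed separately per campaign, cut at about 16% in these data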;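 also: 0% = DMSO wells and 100% = 60 µM geldanamycin wells; inhibitors lower the luminescence because luciferase stays unfolded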
LGR2 inh = blocks bursicon-induced cAMP signaling via Drosophila LGR2; HEK293 LGR2, CRE-luciferase, bursicon-stimulated, 4 h; inhibition, % at 9.99 µM; AID 720647; 0.35% of 380,000 active;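 active = drop in luminescence signal, shown as inhibition above about 50% in the replicate tests, limit read from the data, passing the limit was not always enough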;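 also: agonist challenge used bursicon conditioned medium at about half maximal strength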
TROY signal inh = inhibitors of TROY-dependent NF-kB signaling; Q293 LMP1-TROYcd NF-kB luciferase reporter, 4 h; inhibition, % at 10 µM; 0.98% of 360,000 active; AID 1347056;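 active = compounds whose plate-normalised and pattern-corrected inhibition of the luciferase reporter signal at the single screening dose is 50% or more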
TWEAK Fn14 block = inhibitors of TWEAK-Fn14 interaction signaling | TWEAK-stimulated Fn14 reporter cells, luciferase luminescence, 8 h | inhibition, % at 10 µM | 2% of 360,000 active | AID 1159606; in the data active = inhibition above about 50%
HSP90 inh confirm = confirmation of HSP90 inhibitors; shares compounds with HSP90 refold inh; rabbit reticulocyte lysate, luciferase refolding luminescence, 3 h; inhibition, % at 5.9 µM; 64% of 2,300 active; AID 1846; in the data active = inhibition above about 18%;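 also: 0% = vehicle wells and 100% = reference inhibitor wells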
luciferase ctr = counter-screen for HSP90 inhibitors: inhibitors of firefly luciferase | shares compounds with HSP90 refold inh | purified native firefly luciferase, luminescence | inhibition, % at 5.9 µM | 48% of 2,300 active | AID 1847;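 active = inhibition above the mean inhibition of all tested sample wells plus 3 SD, cut at about 10% in these data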;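 also: 0% = DMSO with luciferase and 100% = wells lacking luciferase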
Target sequence (P08659 whole entry, looked up): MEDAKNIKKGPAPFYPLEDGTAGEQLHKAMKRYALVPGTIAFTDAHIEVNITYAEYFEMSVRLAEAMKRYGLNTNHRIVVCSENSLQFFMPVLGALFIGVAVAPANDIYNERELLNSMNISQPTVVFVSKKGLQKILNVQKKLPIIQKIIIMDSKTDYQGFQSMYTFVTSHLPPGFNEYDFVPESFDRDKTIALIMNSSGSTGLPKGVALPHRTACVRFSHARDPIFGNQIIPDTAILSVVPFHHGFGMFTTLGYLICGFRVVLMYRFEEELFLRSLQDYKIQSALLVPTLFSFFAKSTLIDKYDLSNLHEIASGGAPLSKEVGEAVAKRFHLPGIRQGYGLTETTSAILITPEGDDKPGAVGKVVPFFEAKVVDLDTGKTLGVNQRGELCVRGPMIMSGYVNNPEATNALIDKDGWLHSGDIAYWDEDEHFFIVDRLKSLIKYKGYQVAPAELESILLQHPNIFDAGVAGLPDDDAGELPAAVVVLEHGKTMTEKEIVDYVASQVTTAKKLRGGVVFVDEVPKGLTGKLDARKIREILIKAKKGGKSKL
An asterisk follows results filed as active; u = inconclusive; x = no result shown. Hits are enriched below; roughly 2.6% of the tested compounds scored in any of these assays.

SMILES	aDG glyco act	EBV LMP1 NFkB	HSP90 refold inh	LGR2 inh	TROY signal inh	TWEAK Fn14 block	HSP90 inh confirm	luciferase ctr
Cc1noc(C)c1NC(=O)N(C)C[C@@H]1Oc2c(NS(C)(=O)=O)cccc2C(=O)N([C@H](C)CO)C[C@H]1C	x	x	x	2	x	x	x	x
Cn1c(C2CCCN2C(=O)OC(C)(C)C)n[nH]c1=S (configuration not stated)	0	-2	34*	x	4	2	-1	-4
COCC(=O)N1C[C@@H](C)[C@@H](OC)CN(C)C(=O)c2ccc(NC(=O)c3ccccc3)cc2OC[C@@H]1C	x	x	x	11	x	x	x	x
O=C(Nc1ccc2ccccc2c1)c1ccccc1O	0	-24	39*	76*	59*	90*	54*	46*
O=C(/C=C/c1cccc([N+](=O)[O-])c1)N1CCN(c2ccccn2)CC1	0	-5	2	-17	0	-3	x	x
CSc1ccc(/C=N/Nc2cccc(C(=O)O)c2)cc1	0	56*	25*	x	-28	-61	86*	84*
O=C(Nc1cc(F)ccc1F)N[C@@H]1CC[C@@H](CCNC(=O)c2cnccn2)O[C@@H]1CO	x	x	x	-22	x	x	x	x
CCOc1ccc(C(=O)NCCc2ccccc2)cc1	0	17	23*	78*	52*	77*	66*	55*
O=C(C1CC(=O)N(c2ccc3c(c2)OCCO3)C1)N1CCN(c2cccc(C(F)(F)F)c2)CC1 (configuration not stated)	0	11	x	-16	18	8	x	x
O=C(O)c1ccc(NC2=C(N3CCOCC3)C(=O)c3ccccc3C2=O)cc1	0	5	3	4	5	5	x	x
CCC(=O)N1C[C@@H](O)COC[C@@H]2O[C@@H](CC(=O)N3CCCCC3)CC[C@H]21	x	x	x	-4	x	x	x	x
Nc1ccc(-c2nc3ccc(C(=O)O)cc3s2)cc1	0	78*	100*	102*	21	97*	101*	92*
O=[N+]([O-])c1ccc(CN2CCN(c3ccc([N+](=O)[O-])cc3)CC2)cc1	1	13	0	-13	13	21	x	x
CCCNC(=O)C[C@H]1CC[C@H]2[C@@H](COC[C@H](O)CN2C(=O)c2cccnc2)O1	x	x	x	1	x	x	x	x
CCOC(=O)N(C)C[C@H]1OCc2ccccc2-c2ccccc2C(=O)N([C@@H](C)CO)C[C@@H]1C	x	x	x	5	x	x	x	x
CCOc1ccc(C(=O)Nc2nnc(SCC(=O)NCC3CCCO3)s2)cc1 (configuration not stated)	0	61*	36*	78*	36	69*	61*	44*
O=[N+]([O-])c1ccc(N2CCN(c3ccc([N+](=O)[O-])cc3CO)CC2)c(CO)c1	1	25	19*	-6	33	22	5	-4
c1ccc(-c2noc(-c3ccc4ccccc4c3)n2)nc1	0	82*	78*	x	86*	105*	97*	92*
COc1ccc(-n2ncc3c(N4CCCCC4)ncnc32)cc1	0	76*	67*	x	86*	104*	90*	86*
CO[C@H]1CN(C)C(=O)c2cc(NS(=O)(=O)c3cccc(C)c3)ccc2OC[C@@H](C)NC[C@H]1C	x	x	x	6	x	x	x	x
CC(C)(C)c1ccc(-c2nc(-c3ccncc3)no2)cc1	0	-10	20*	u	72*	79*	33*	32*
COc1ccc(-c2cnc3c(c2)C(=O)N([C@H](C)CO)C[C@@H](C)[C@@H](CN(C)C(=O)C2CCCCC2)O3)cc1	x	x	x	-1	x	x	x	x
NNC(=O)c1c(O)c2cccc3c2n(c1=O)CCC3	0	6	19*	-4	8	6	3	-5
C[C@@H](NC(=O)[C@H]1[C@H](CO)[C@H]2Cn3c(cccc3=O)[C@@H]1N2Cc1ccccc1)c1ccccc1	x	x	x	-4	x	x	x	x
CN1C(=O)c2cc(NC(=O)c3ccccc3)ccc2OC[C@@H]2O[C@@H](CC(=O)NCC3CC3)CC[C@@H]21	x	x	x	5	x	x	x	x
SMILES	aDG glyco act	EBV LMP1 NFkB	HSP90 refold inh	LGR2 inh	TROY signal inh	TWEAK Fn14 block	HSP90 inh confirm	luciferase ctr
COc1ccc(C(=O)Nc2ccc3ccccc3n2)c(OC)c1OC	0	15	41*	89*	72*	88*	68*	65*
O=C(C[C@@H]1CC[C@@H](NC(=O)C2CC2)[C@@H](CO)O1)NCC1CC1	x	x	x	-5	x	x	x	x
O=C(N[C@@H](Cc1c[nH]c2ccccc12)C(=O)O)C1CCN(S(=O)(=O)c2cccs2)CC1	0	11	20*	2	13	9	4	0
CN(C)CCCNC(=O)C[C@H]1CC[C@@H](NC(=O)Cc2cccnc2)[C@@H](CO)O1	x	x	x	22	x	x	x	x
COc1ccc(C(=O)Nn2c(SCC(=O)NC3CCCC3)nc3ccccc3c2=O)cc1	0	13	72*	x	79*	78*	52*	49*
Fc1ccccc1Nc1nc2ccccc2o1	0	-12	24*	-21	-11	40	41*	28*
CCS(=O)(=O)N1CCCCN2[C@@H](CO)[C@@H](c3ccc(C4=CCCC4)cc3)[C@@H]2C1	x	x	x	9	x	x	x	x
c1cncc(-c2nnc(-c3cccs3)o2)c1	0	-2	-4	x	-54	9	x	x
Cc1ccccc1Nc1nc(-c2sc(NC(=O)c3ccccc3)nc2C)cs1	x	x	59*	x	x	x	30*	-14
CCOC(=O)N1N=C(c2ccc(OC)cc2)CC1(O)C(F)(F)F (configuration not stated)	0	6	22*	-15	6	27	39*	26*
O=C(N[C@@H](Cc1c[nH]c2ccccc12)C(=O)O)C1CCN(S(=O)(=O)c2ccc(Cl)cc2)CC1	0	5	-3	-3	-14	21	x	x
O=C1N=C(N2CCCCC2)S/C1=C\c1ccc(Br)cc1	0	10	2	-1	-33	-19	x	x
CCc1ccc(S(=O)(=O)/N=C2/C=C(Sc3ncn[nH]3)C(=O)c3ccccc32)cc1	0	24	88*	x	60*	96*	33*	34*
COc1ccc(CCC(=O)OCC(=O)c2c(N)n(CC(C)C)c(=O)n(C)c2=O)cc1	6	9	18*	1	35	1	6	3
CO[C@@H]1CN(C)C(=O)c2ccc(NC(=O)C3CCOCC3)cc2OC[C@H](C)N(C(=O)c2ccccc2)C[C@@H]1C	x	x	x	3	x	x	x	x
O=C(O)c1cccc(N/N=C/c2ccc(OC(F)(F)F)cc2)c1	0	39	47*	-9	-64	-18	76*	76*
COc1ccccc1N/C=C/c1onc(C)c1[N+](=O)[O-]	0	-9	39*	73*	72*	78*	78*	71*
C[C@@H]1CN([C@@H](C)CO)C(=O)c2cc(NS(=O)(=O)c3cccs3)ccc2O[C@H]1CN(C)Cc1ccc2c(c1)OCO2	x	x	x	2	x	x	x	x
COc1ccc2c3c([nH]c2c1)[C@@H](CO)N(C(=O)c1cccc(F)c1)CC31CN(C(=O)c2ccccc2)C1	x	x	x	-24	x	x	x	x
O=C(c1cnccn1)N1CC(=O)N2[C@H](CO)[C@@H](c3ccc(C#CC4CCCCC4)cc3)[C@H]2C1	x	x	x	-13	x	x	x	x
Cc1oc(-c2ccc(-c3ccccc3)cc2)nc1CN(CCO)C(C)C	0	-41	85*	-65	-4	65*	94*	21*
O=C(CSc1nc2ccccc2s1)N1N=C(c2cccs2)CC1c1ccc(F)cc1 (configuration not stated)	0	0	-5	17	5	10	x	x
